# PubChem BioAssay (NCATS)
# Where “and” joins values, the source holds several entries; their conditions need not be identical. Identical values can stand only once. Records with an inconclusive call do not appear. Values without a mark were called inactive. Calls of active or inactive are those of the source. The call rests on the fitted dose curve; in most records, active means well fitted inhibition curve with a large enough effect; inconclusive means small, poorly fitted or top-dose-only effect; inactive means flat fitted curve, though single readings scatter.
# Tested on: KB-3-1
# Test: Cytotoxic Profiling of Annotated Libraries Using Quantitative High-Throughput Screening (AID 1296008); further: nearly all actives have a fitted effect of over 60% in size
# Conditions: Five cell lines viability, CellTiter-Glo ATP luminescence, 48-72 h; max response: stronger effect = lower value
# Summary of the method: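 Cells exposed to compounds for 48 or 72 hr at 37 degrees Celsius. Viability read as ATP-coupled luminescence with CellTiter-Glo after 10 min at room temperature.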
# On the % scale 0 is the no-effect control and ±100 the full control effect; potency means the concentration at half of the fitted maximal effect.
Compound,max response,Potency
NCCCC(=O)O,2.75%,–
O=C(CO)[C@@H](O)[C@H](O)[C@H](O)CO,-8.15%,–
O=S(O)CO,-16%,–
COc1cc([C@@H]2c3cc4c(cc3C(O[C@@H]3O[C@@H]5COC(c6cccs6)O[C@H]5[C@H](O)[C@H]3O)C3COC(=O)[C@@H]32)OCO4)cc(OC)c1O (stereo not given in full),–,3.66 µM (active)
c1cnc2cc3c(cc2n1)[C@@H]1CNC[C@H]3C1,-10.7%,–
CCN(CC)CCOC(=O)c1ccc(N)cc1Cl,1.25%,–
CC(C)(C)CC(=O)OCC(=O)[C@@]12OC(C)(C)O[C@@H]1C[C@H]1[C@@H]3CCC4=CC(=O)C=C[C@]4(C)[C@@]3(F)[C@@H](O)C[C@@]12C,0.193%,–
CCCCOC(=O)C(=O)Nc1cccc(-c2nn[nH]n2)c1,-17%,–
O=C(Cn1cnnn1)N[C@@H]1C(=O)N2C(C(=O)O)=C(CSc3nncs3)CS[C@H]12,-22.7% and -13.7%,–
CC#CCC(C)[C@H](O)/C=C/[C@@H]1[C@H]2c3cccc(CCCC(=O)O)c3O[C@H]2C[C@H]1O (stereo not given in full),-28.3%,–
